# Measurements reported in PMC7862700, “An all-to-all approach to the identification of sequence-specific readers for epigenetic DNA modifications on cytosine”.
# Tests used:
# Experiment in all cases: DAPPL (digital affinity profiling via proximity ligation, sequencing); 10 mM Tris-HCl pH 7.5, 50 mM NaCl, 1 mM DTT, 4% glycerol, room temperature, 30 min; GST-TFs on glutathione beads, 16-mer random dsDNA library, 0.1% formaldehyde crosslink after washing; high values mean tight binding
# FEV = biological target: T1, FEV (Homo sapiens, UniProt Q99581 1-238); details: protein: recombinant; tags: N-terminal GST; dsDNA, one strand shown
# T1 sequence: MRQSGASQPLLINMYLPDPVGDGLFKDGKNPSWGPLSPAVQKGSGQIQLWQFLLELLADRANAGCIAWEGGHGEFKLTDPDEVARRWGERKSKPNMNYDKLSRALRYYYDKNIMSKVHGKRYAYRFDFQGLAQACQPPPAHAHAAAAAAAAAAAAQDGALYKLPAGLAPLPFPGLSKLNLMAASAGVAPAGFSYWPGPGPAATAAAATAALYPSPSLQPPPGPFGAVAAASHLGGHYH
# Procedure, shortened: (§1)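 Beads coated with glutathione captured GST-fused human transcription factors that had been expressed in yeast, and the factors were then given DNA barcodes and pooled with a tag-only sample. The pools were incubated with 200 nmole of a random double-stranded 16-mer DNA library in Tris/NaCl/DTT/glycerol buffer for 30 min at room temperature, washed, crosslinked with 0.1% formaldehyde and proximity-ligated with BsaI/T4 ligase at 37 °C for 1 h. PCR amplification and Illumina NextSeq500 sequencing came last. Binding signal is each hexamer's read frequency for a factor divided by its frequency for the tag-only sample.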
# ETV5 = ETV5 (Homo sapiens, UniProt P41161 1-510); details: protein: recombinant; tags: N-terminal GST; dsDNA, one strand shown
# ETV5, sequence (P41161 whole entry): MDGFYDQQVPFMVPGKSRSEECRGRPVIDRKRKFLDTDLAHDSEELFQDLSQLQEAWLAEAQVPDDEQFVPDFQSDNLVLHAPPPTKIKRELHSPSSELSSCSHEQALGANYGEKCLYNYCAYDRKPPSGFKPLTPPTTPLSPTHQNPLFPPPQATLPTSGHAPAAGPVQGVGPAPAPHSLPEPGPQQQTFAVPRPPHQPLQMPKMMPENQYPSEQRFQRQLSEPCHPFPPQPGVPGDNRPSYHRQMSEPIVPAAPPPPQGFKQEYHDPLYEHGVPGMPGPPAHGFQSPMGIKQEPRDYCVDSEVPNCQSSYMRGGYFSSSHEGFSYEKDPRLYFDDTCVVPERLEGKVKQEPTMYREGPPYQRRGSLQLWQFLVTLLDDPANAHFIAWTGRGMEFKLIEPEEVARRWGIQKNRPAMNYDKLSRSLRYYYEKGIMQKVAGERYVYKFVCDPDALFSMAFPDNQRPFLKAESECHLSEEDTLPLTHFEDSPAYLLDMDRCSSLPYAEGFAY
# Procedure, shortened: as §1
# HSF1 = HSF1 (Homo sapiens, UniProt Q00613 1-529); details: protein: recombinant; tags: N-terminal GST; chain copies: 3; dsDNA, one strand shown
# HSF1, sequence (Q00613 whole entry): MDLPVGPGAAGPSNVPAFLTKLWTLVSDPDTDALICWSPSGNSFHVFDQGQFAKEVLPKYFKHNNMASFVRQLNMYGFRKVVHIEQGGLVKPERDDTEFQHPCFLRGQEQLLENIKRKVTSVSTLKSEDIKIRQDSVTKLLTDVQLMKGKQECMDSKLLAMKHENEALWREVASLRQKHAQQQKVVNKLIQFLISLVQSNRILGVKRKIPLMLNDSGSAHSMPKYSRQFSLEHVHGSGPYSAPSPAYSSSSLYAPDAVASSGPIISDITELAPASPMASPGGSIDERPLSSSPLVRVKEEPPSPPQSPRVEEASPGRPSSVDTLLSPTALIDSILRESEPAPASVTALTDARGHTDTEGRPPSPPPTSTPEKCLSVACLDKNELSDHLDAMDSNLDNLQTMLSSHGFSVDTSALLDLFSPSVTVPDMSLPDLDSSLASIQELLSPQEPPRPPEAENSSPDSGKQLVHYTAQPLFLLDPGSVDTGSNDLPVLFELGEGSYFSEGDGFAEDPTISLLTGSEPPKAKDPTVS
# Procedure, shortened: as §1
# SPIC = biological target: T2, SPIC (Homo sapiens, UniProt Q8N5J4 1-248); details: protein: recombinant; tags: N-terminal GST; dsDNA, one strand shown
# T2 sequence: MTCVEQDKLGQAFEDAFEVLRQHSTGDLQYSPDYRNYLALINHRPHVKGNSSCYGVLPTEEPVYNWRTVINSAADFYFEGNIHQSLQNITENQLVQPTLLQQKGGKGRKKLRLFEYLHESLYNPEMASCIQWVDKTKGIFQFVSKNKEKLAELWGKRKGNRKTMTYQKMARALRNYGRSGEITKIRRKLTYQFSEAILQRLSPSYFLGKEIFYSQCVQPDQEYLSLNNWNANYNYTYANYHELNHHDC
# Procedure, shortened: as §1
# ELF4 = ELF4 (Homo sapiens, UniProt Q99607 1-663); details: protein: recombinant; tags: N-terminal GST; dsDNA, one strand shown
# ELF4, sequence (Q99607 whole entry): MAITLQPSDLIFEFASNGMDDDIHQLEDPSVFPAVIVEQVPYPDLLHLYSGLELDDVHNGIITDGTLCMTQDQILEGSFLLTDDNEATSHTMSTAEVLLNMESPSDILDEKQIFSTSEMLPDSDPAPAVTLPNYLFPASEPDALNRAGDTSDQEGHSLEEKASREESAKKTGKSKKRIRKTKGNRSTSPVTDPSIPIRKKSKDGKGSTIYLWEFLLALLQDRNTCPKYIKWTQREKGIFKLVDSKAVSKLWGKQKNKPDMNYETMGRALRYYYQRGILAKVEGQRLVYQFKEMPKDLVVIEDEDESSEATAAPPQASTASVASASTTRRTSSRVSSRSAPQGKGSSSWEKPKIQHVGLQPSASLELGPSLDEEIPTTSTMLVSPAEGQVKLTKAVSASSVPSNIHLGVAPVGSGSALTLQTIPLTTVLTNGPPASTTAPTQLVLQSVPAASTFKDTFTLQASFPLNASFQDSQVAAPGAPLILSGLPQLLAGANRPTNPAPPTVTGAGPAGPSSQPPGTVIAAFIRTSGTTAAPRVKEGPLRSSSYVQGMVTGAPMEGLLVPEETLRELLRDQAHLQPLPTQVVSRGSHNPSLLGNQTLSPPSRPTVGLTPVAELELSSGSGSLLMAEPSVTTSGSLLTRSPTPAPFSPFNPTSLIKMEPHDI
# Procedure, shortened: as §1
# ELK4 = biological target: T3, ELK4 (Homo sapiens, UniProt P28324-2 1-405); details: protein: recombinant; tags: N-terminal GST; dsDNA, one strand shown
# T3 sequence: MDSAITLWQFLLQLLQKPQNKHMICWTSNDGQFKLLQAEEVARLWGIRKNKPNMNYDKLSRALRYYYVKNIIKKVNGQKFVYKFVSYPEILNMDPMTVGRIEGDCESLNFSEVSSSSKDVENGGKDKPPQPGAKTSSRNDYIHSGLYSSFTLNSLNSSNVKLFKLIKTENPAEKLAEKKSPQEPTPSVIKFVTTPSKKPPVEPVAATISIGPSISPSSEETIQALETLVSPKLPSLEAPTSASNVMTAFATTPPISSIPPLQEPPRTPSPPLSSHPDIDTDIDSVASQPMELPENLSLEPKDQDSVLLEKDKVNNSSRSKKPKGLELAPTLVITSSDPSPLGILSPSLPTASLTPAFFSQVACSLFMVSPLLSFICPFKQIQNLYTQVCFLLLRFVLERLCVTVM
# Procedure, shortened: as §1
# ETV2 = biological target: T4, ETV2 (Homo sapiens, UniProt O00321 1-342); details: protein: recombinant; tags: N-terminal GST; dsDNA, one strand shown
# T4 sequence: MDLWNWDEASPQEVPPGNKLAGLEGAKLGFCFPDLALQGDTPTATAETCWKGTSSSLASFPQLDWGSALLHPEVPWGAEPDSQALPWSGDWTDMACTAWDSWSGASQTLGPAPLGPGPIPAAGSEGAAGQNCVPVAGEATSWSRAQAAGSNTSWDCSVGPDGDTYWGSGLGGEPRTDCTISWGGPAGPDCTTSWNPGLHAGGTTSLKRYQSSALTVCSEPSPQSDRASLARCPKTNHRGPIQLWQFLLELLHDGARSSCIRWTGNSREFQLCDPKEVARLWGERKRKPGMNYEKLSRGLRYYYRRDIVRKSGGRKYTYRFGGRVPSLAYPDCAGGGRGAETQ
# Procedure, shortened: as §1
# ELF3 = biological target: T5, ELF3 (Homo sapiens, UniProt P78545 1-371); details: protein: recombinant; tags: N-terminal GST; dsDNA, one strand shown
# T5 sequence: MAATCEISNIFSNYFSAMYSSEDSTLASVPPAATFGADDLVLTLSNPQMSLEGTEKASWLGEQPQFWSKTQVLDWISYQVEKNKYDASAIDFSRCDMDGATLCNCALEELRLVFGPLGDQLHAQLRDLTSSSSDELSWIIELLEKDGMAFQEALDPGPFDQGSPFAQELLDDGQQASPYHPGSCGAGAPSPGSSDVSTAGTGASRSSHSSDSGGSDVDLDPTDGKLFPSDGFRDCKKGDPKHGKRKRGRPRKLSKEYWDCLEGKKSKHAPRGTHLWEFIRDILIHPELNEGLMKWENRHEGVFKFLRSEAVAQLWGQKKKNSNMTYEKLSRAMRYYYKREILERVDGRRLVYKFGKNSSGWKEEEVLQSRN
# Procedure, shortened: as §1
# CRX = CRX (Homo sapiens, UniProt O43186 1-299); details: protein: recombinant; tags: N-terminal GST; dsDNA, one strand shown
# CRX, sequence (O43186 whole entry): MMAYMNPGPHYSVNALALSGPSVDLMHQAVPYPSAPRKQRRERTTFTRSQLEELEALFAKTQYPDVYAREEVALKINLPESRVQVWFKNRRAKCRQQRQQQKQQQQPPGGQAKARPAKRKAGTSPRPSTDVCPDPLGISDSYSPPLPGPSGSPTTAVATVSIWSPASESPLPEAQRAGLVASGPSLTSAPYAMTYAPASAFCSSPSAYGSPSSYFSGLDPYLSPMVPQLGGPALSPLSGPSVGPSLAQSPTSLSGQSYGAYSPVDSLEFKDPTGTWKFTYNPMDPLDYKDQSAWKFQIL
# Procedure, shortened: as §1
# ETV1 = ETV1 (Homo sapiens, UniProt P50549 1-477); details: protein: recombinant; tags: N-terminal GST; dsDNA, one strand shown
# ETV1, sequence (P50549 whole entry): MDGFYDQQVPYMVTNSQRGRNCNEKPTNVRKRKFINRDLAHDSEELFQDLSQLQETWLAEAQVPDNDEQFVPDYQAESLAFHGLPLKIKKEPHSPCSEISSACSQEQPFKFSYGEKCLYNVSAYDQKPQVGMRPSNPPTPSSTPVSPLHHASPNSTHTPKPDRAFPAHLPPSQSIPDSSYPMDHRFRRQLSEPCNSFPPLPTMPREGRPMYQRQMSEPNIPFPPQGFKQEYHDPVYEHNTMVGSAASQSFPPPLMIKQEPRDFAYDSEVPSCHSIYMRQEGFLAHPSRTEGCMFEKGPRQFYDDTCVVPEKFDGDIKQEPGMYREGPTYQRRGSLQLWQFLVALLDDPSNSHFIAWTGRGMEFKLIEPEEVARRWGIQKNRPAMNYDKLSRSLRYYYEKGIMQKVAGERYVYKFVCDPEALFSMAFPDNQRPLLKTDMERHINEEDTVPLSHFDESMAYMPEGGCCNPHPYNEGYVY
# Procedure, shortened: as §1
# ERF = biological target: T6, ERF (Homo sapiens, UniProt P50548 1-548); details: protein: recombinant; tags: N-terminal GST; dsDNA, one strand shown
# T6 sequence: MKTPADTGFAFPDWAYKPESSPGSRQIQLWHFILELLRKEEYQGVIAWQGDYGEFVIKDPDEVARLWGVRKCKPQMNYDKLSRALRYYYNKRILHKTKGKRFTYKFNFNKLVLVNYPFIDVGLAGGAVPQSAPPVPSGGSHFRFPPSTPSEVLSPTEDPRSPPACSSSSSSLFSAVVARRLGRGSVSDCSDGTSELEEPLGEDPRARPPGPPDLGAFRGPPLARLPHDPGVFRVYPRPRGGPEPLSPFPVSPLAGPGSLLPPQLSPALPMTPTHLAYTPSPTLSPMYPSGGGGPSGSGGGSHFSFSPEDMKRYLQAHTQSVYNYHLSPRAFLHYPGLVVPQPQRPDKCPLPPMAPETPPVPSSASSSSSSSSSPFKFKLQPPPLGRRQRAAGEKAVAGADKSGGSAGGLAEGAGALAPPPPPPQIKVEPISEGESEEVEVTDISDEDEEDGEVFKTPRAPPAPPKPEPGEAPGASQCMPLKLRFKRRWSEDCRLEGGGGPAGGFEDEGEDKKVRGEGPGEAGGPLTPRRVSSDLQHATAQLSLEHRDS
# Procedure, shortened: as §1
# ETV3L = biological target: T7, ETV3L (Homo sapiens, UniProt Q6ZN32 1-361); details: protein: recombinant; tags: N-terminal GST; dsDNA, one strand shown
# T7 sequence: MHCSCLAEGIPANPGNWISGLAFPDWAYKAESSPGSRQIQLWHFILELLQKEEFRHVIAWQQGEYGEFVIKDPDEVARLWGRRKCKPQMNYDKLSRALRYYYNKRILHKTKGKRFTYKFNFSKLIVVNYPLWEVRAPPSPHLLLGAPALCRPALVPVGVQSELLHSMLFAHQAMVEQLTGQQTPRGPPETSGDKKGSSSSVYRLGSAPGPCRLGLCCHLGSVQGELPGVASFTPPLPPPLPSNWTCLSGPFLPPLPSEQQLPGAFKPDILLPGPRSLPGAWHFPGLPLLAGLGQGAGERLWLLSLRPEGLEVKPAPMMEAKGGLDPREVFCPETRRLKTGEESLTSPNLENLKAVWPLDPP
# Procedure, shortened: as §1
# ETS2 = biological target: T8, ETS2 (Homo sapiens, UniProt P15036 1-469); details: protein: recombinant; tags: N-terminal GST; dsDNA, one strand shown
# T8 sequence: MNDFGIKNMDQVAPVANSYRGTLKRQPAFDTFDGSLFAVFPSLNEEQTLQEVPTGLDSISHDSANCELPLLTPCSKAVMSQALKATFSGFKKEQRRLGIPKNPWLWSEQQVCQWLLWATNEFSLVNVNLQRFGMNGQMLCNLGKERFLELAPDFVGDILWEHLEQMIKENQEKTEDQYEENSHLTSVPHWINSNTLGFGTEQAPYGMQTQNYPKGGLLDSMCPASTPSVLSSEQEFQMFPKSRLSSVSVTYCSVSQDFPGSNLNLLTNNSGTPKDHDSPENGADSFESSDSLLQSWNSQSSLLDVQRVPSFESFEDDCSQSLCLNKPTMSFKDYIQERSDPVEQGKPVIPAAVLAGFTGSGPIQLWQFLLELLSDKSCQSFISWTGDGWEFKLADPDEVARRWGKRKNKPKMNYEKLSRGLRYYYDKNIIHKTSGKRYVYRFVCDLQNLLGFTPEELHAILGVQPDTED
# Procedure, shortened: as §1
# SPDEF = biological target: T9, SPDEF (Homo sapiens, UniProt O95238 1-335); details: protein: recombinant; tags: N-terminal GST; dsDNA, one strand shown
# T9 sequence: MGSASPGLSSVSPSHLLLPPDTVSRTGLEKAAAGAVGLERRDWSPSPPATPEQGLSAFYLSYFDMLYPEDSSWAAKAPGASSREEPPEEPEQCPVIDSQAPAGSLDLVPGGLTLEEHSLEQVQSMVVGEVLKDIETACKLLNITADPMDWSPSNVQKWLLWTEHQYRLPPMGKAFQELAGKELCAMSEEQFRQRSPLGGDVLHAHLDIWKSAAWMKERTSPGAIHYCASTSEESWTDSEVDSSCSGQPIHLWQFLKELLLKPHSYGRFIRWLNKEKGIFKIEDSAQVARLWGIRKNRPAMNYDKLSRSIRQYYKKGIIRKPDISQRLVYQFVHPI
# Procedure, shortened: as §1
# ETV7 = biological target: T10, ETV7 (Homo sapiens, UniProt Q9Y603 1-341); details: protein: recombinant; tags: N-terminal GST; dsDNA, one strand shown
# T10 sequence: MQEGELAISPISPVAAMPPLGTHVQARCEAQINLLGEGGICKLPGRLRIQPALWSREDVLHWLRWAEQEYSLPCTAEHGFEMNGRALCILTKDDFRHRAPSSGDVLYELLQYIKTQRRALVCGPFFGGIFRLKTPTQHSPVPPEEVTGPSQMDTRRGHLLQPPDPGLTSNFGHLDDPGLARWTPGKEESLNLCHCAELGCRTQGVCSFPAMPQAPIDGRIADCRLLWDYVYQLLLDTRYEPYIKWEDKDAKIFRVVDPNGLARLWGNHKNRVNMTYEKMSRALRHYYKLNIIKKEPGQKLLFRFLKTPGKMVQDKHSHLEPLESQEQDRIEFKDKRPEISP
# Procedure, shortened: as §1
# ELF5 = biological target: T11, ELF5 (Homo sapiens, UniProt Q9UKW6-2 1-255); details: protein: recombinant; tags: N-terminal GST; dsDNA, one strand shown
# T11 sequence: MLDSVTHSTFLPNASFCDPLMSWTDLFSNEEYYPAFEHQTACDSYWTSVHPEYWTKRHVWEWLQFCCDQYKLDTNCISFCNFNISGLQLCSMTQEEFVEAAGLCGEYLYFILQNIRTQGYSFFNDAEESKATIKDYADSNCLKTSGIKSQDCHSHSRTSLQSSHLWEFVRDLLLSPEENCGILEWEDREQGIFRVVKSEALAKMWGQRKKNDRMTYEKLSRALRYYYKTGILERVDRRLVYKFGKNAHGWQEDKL
# Procedure, shortened: as §1
# ETV3 = biological target: T12, ETV3 (Homo sapiens, UniProt P41162-2 1-143); details: protein: recombinant; tags: N-terminal GST; dsDNA, one strand shown
# T12 sequence: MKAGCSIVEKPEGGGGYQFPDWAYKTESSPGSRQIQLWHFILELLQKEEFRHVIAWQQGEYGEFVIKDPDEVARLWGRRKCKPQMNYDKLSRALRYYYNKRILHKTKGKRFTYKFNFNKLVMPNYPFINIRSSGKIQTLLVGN
# Procedure, shortened: as §1
# ETV6 = ETV6 (Homo sapiens, UniProt P41212 1-452); details: protein: recombinant; tags: N-terminal GST; dsDNA, one strand shown
# ETV6, sequence (P41212 whole entry): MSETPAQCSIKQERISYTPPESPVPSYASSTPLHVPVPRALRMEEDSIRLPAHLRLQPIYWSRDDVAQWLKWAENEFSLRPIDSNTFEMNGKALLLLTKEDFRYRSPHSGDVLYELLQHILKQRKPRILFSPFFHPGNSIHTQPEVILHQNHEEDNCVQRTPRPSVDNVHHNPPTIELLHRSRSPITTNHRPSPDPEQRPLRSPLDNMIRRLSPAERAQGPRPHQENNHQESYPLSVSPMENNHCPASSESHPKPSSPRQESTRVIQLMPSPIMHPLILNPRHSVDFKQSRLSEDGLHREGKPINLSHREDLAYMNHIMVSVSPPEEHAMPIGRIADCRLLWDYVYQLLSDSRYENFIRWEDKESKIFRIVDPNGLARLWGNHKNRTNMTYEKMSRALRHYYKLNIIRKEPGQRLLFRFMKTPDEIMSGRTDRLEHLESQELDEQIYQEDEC
# Procedure, shortened: as §1
sequence,measurement,setting,value
TAATAG,binding signal,FEV,"1.18 fold enrichment (6-mer frequency, TF over GST control)"
same,binding signal,ETV5,"1.21 fold enrichment (6-mer frequency, TF over GST control)"
same,binding signal,HSF1,"1.54 fold enrichment (6-mer frequency, TF over GST control)"
same,binding signal,SPIC,"1.39 fold enrichment (6-mer frequency, TF over GST control)"
same,binding signal,ELF4,"1.15 fold enrichment (6-mer frequency, TF over GST control)"
same,binding signal,ELK4,"1.19 fold enrichment (6-mer frequency, TF over GST control)"
same,binding signal,ETV2,"1.02 fold enrichment (6-mer frequency, TF over GST control)"
same,binding signal,ELF3,"1.06 fold enrichment (6-mer frequency, TF over GST control)"
same,binding signal,CRX,"1.94 fold enrichment (6-mer frequency, TF over GST control)"
same,binding signal,ETV1,"1.22 fold enrichment (6-mer frequency, TF over GST control)"
same,binding signal,ERF,"1.24 fold enrichment (6-mer frequency, TF over GST control)"
same,binding signal,ETV3L,"1.12 fold enrichment (6-mer frequency, TF over GST control)"
same,binding signal,ETS2,"1.2 fold enrichment (6-mer frequency, TF over GST control)"
same,binding signal,SPDEF,"1.19 fold enrichment (6-mer frequency, TF over GST control)"
same,binding signal,ETV7,"1.2 fold enrichment (6-mer frequency, TF over GST control)"
same,binding signal,ELF5,"1.15 fold enrichment (6-mer frequency, TF over GST control)"
same,binding signal,ETV3,"1.15 fold enrichment (6-mer frequency, TF over GST control)"
same,binding signal,ETV6,"1.14 fold enrichment (6-mer frequency, TF over GST control)"
